Structures can show the parent of a compound that is named as a salt. ± gives the standard deviation of the averaged measurements.
Legend:
Experiment in all cases: cell viability (% of vehicle); higher = less cytotoxic
Details in all cases: 10 µM; 72 h
HCI01 = test system: HCI01 (cells of a triple-negative basal-like breast cancer xenograft)
HCI03 = test system: HCI03 (cells of an ER-positive luminal breast cancer xenograft)
HCI09 = test system: HCI09 (cells of a triple-negative luminal androgen receptor type breast cancer xenograft)
HCI11 = test system: HCI11 (cells of an ER-positive luminal breast cancer xenograft)
HCI13 = test system: HCI13 (cells of an ER-positive luminal breast cancer xenograft)
HCI16 = test system: HCI16 (cells of a triple-negative basal-like breast cancer xenograft)
UCD52 = test system: UCD52 (cells of a triple-negative basal-like breast cancer xenograft)
WHIM2 = test system: WHIM2 (cells of a triple-negative basal-like breast cancer xenograft)
WHIM30 = test system: WHIM30 (cells of a triple-negative basal-like breast cancer xenograft)
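Further: PDX cells carrying CMV promoter-driven luciferase, viability read as total photon flux per second by IVIS imaging following D-luciferin, vehicle control 0.1% DMSO.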

Structure (SMILES)	cell viability (HCI01)	cell viability (HCI03)	cell viability (HCI09)	cell viability (HCI11)	cell viability (HCI13)	cell viability (HCI16)	cell viability (UCD52)	cell viability (WHIM2)	cell viability (WHIM30)
CCCN(CCC)CCc1cccc2c1CC(=O)N2.Cl [Ropinirole HCl]	61.7 ± 39	93.8	87.9 ± 2.6	86.3	95.9 ± 8.2	102	78.9 ± 7.1	91.6 ± 38	126 ± 12
COc1cc2c(cc1OC)C(=O)C(CC1CCN(Cc3ccccc3)CC1)C2.Cl (centres undefined) [Donepezil HCl]	137 ± 8.8	89.9	113 ± 5	106	152.6 ± 0.61	147	66.1 ± 6.9	86.1 ± 4	107 ± 14
O=C(NCC1CN(c2ccc(N3CCOCC3=O)cc2)C(=O)O1)c1ccc(Cl)s1 (centres undefined) [Rivaroxaban]	114 ± 11	119	89.9 ± 3.4	105	130 ± 15	94.8	85.2 ± 13	109 ± 9	117 ± 15
CCCc1nn(C)c2c(=O)nc(-c3cc(S(=O)(=O)N4CCN(C)CC4)ccc3OCC)[nH]c12.O=C(O)CC(O)(CC(=O)O)C(=O)O [Sildenafil Citrate]	116 ± 2.8	144	96 ± 15	118	130 ± 23	94.4	88.2 ± 4	83.8 ± 4.8	53.9 ± 10
CC(O)C1C(=O)N2C(C(=O)O)=C(SC3CNC(CNS(N)(=O)=O)C3)C(C)C12 (centres undefined) [Doripenem]	91.4 ± 3.9	103	143 ± 73	106	99.2 ± 19	85.2	82.7 ± 7.5	93.3 ± 19	90.3 ± 15
NCC1OC(OC2C(N)CC(N)C(OC3OC(CO)C(O)C(N)C3O)C2O)C(N)CC1O (centres undefined) [Tobramycin]	112 ± 23	124	98.5 ± 5.4	83.1	58 ± 9.4	88	85.3 ± 6.8	122 ± 32	123 ± 5.3
COc1cc(OC)c(C(=O)CCCN2CCCC2)c(OC)c1.Cl [Buflomedil HCl]	95.4 ± 3.3	131	95.6 ± 15	94.4	86.6 ± 2.6	122	92.5 ± 16	117 ± 28	134 ± 2.4
CC(=O)Nc1ncc([N+](=O)[O-])s1 [Nithiamide]	112 ± 16	159	106 ± 6.2	105	67.5 ± 5.2	133	109 ± 6.1	117 ± 13	91.3 ± 2
COc1c(C)c2c(c(O)c1CC=C(C)CCC(=O)O)C(=O)OC2 [Mycophenolic acid]	99.5 ± 27	93.3	77.8 ± 17	75.1	102 ± 9.5	104	94 ± 6.1	65.8 ± 7.6	151 ± 1.2
C1N2CN3CN1CN(C2)C3 [Methenamine]	89.3 ± 14	127	101 ± 14	90.8	177 ± 29	104	90.2 ± 4.5	91.8 ± 2.4	142 ± 4.7
CC12CCC3c4ccc(O)cc4CCC3C1CC(O)C2O (centres undefined) [Estriol]	132 ± 20	118	125 ± 36	91.7	152 ± 25	152	105 ± 16	98.4 ± 8.9	150 ± 11
CCn1cc(C(=O)O)c(=O)c2cc(F)c(N3CCNCC3)nc21 [Enoxacin (Penetrex)]	101 ± 5.7	144	102 ± 13	109	104 ± 12	91	79.6 ± 0.81	85.5 ± 12	98.8 ± 2.7
CC(C)(C(=O)O)c1ccc(C(O)CCCN2CCC(C(O)(c3ccccc3)c3ccccc3)CC2)cc1.Cl (centres undefined) [Fexofenadine HCl]	127 ± 32	129	115 ± 1.6	96.4	131 ± 6.2	120	87.7 ± 9.4	84.5 ± 14	108 ± 14
CN1CCN(C2=Nc3ccccc3Oc3ccc(Cl)cc32)CC1.O=C(O)CCC(=O)O [Loxapine Succinate]	117 ± 40	88.4	84.5 ± 17	84.4	64.9 ± 5.7	138	108 ± 6.8	104 ± 24	103 ± 6
CC(C)=CCCC(C)=CCCC(C)=CCSc1ccccc1C(=O)O [Salirasib]	69.5 ± 50	112	95.6 ± 7.4	97.9	84.5 ± 4.3	103	95.5 ± 4.6	39.5 ± 1.3	120 ± 15
CC1CCc2cc(F)cc3c(=O)c(C(=O)O)cn1c23 (centres undefined) [Flumequine]	92.8 ± 10	156	93.1 ± 7.6	118	117 ± 6.8	138	107 ± 5.8	98.4 ± 4.2	135 ± 15
C[N+](C)(C)CCOC(N)=O.[Cl-] [Carbamoylcholine chloride]	108 ± 11	120	89.4 ± 1.1	71.4	112 ± 4.6	124	95.6 ± 2.4	127 ± 7	98.9 ± 1.4
Cc1nc2c([nH]1)CCN(C(=O)c1ccc(NC(=O)c3ccccc3-c3ccccc3)cc1)c1ccccc1-2.Cl [Conivaptan HCl]	111 ± 18	83.3	60.4 ± 7.1	85.3	99.5 ± 17	106	71.7 ± 2.5	104 ± 22	141 ± 2
CC(CN1c2ccccc2Sc2ccccc21)N(C)C (centres undefined) [Promethazine HCl]	106 ± 15	90	75.8 ± 5.4	92.9	96.1 ± 3.6	107	73.3 ± 6.1	85 ± 17	114 ± 7.7
Cl.NCCS [Cysteamine HCl]	112 ± 4.3	112	93.4 ± 4.4	95.8	79.5 ± 5.4	108	92.8 ± 18	102.7 ± 1	102 ± 7
Nc1ncnc2c1ncn2C1OC(CO)C(O)C1O (centres undefined) [Vidarabine]	64.8 ± 36	136	90.1 ± 5.1	86.9	106 ± 6.1	96.1	80.5 ± 2.9	105 ± 19	153 ± 7.4
CC(=O)OC1CCC2(C)C(=CCC3C2CCC2(C)C(c4cccnc4)=CCC32)C1 (centres undefined) [Abiraterone acetate]	96.7 ± 14	87.6	65.8 ± 28	88.7	68 ± 12	98	62.6 ± 1.9	95.5 ± 20	117 ± 51
CCC1=CC2CN(C1)Cc1c([nH]c3ccccc13)C(C(=O)OC)(c1cc3c(cc1OC)N(C)C1C(O)(C(=O)OC)C(OC(C)=O)C4(CC)C=CCN5CCC31C54)C2 (centres undefined) [Vinorelbine]	100 ± 15	105	70.5 ± 25	78.5	46 ± 4.7	167	57.5 ± 23	60.5 ± 12	96.7 ± 3.6

Structure (SMILES)	cell viability (HCI01)	cell viability (HCI03)	cell viability (HCI09)	cell viability (HCI11)	cell viability (HCI13)	cell viability (HCI16)	cell viability (UCD52)	cell viability (WHIM2)	cell viability (WHIM30)
Clc1ccc(C(Cn2ccnc2)OCc2csc3c(Cl)cccc23)c(Cl)c1.O=[N+]([O-])O (centres undefined) [Sertaconazole nitrate]	113 ± 34	85.1	53.6 ± 39	103	44.6 ± 5.4	103	107 ± 58	150 ± 36	123 ± 12
CCCCNc1cc(C(=O)O)cc(S(N)(=O)=O)c1Oc1ccccc1 [Bumetanide]	109 ± 9.6	95.9	109 ± 8.9	92	89.5 ± 4	108	99 ± 1.3	78.6 ± 14	133 ± 26
COC(=O)C1=COC(O)C2C(CO)=CCC12 (centres undefined) [Genipin]	168 ± 20	138	95.3 ± 6	98.6	119 ± 2.7	198	110 ± 5.3	124 ± 11	155 ± 9.6
NCCCC(O)(P(=O)([O-])O)P(=O)(O)O.O.O.O.[Na+] [Alendronate]	89.6 ± 12	123	85.1 ± 12	69.5	106 ± 5.1	109	94.7 ± 19	104 ± 5.2	97.5 ± 11
COC(=O)C1CC2=CC(=O)CCC2(C)C23OC2CC2(C)C(CC[C@]24CCC(=O)O4)C13 (some centres undefined) [Epleremone]	90.4 ± 5.2	105	100 ± 24	90.1	94.7 ± 9.2	116	100 ± 7.6	108 ± 4.6	114 ± 3.4
COc1ccc(CC2c3cc(OC)c(OC)cc3CC[N+]2(C)CCC(=O)OCCCCCOC(=O)CC[N+]2(C)CCc3cc(OC)c(OC)cc3C2Cc2ccc(OC)c(OC)c2)cc1OC.O=S(=O)([O-])c1ccccc1.O=S(=O)([O-])c1ccccc1 (centres undefined) [Atracurium Besylate]	187 ± 100	110	87.1 ± 58	81	80.1 ± 19	145	126 ± 2.7	71.5 ± 12	97.1 ± 7
CC(=O)O.NC(N)=NN=Cc1c(Cl)cccc1Cl [Guanabenz Acetate]	134 ± 24	122	83.5 ± 5.4	108	101 ± 12	158	76.9 ± 2.8	109 ± 16	110 ± 20
CC12C=CC(=O)NC1CCC1C2CCC2(C)C(C(=O)Nc3cc(C(F)(F)F)ccc3C(F)(F)F)CCC12 (centres undefined) [Dutasteride]	129 ± 13	107	114 ± 15	92.4	123 ± 1.7	111	100 ± 4.5	90.3 ± 22	142 ± 12
Cc1cn(-c2cc(/N=C(\O)c3ccc(C)c(Nc4nccc(-c5cnccn5)n4)c3)cc(C(F)(F)F)c2)cn1 [Radotinib(IY-5511)]	89.5 ± 3.2	142	92.6 ± 13	92.9	80.9 ± 9.7	107	102 ± 10	100 ± 12	104 ± 27
Cc1cc(C(C)(C)C)cc(C)c1CC1=NCCN1.Cl [Xylometazoline HCl]	74.9 ± 49	114	103 ± 40	89.9	136 ± 29	106	83.9 ± 1.7	110 ± 3.6	158 ± 12
CCS(=O)(=O)CCn1c([N+](=O)[O-])cnc1C [Tinidazole]	92 ± 28	111	79.8 ± 12	88.6	101 ± 4.4	101	83.4 ± 14	81.2 ± 1.9	163 ± 1.9
O=C([O-])C(O)C(O)C(O)C(O)C(O)CO.O=C([O-])C(O)C(O)C(O)C(O)C(O)CO.[Ca+2] (centres undefined) [Calcium Gluceptate]	134 ± 3.3	162	112 ± 4.9	127	110 ± 8.2	124	87.2 ± 13	109 ± 3.2	141 ± 8.1
O=c1[nH]c(=O)n(C2CC(O)C(CO)O2)cc1C(F)(F)F (centres undefined) [Triflurdine (Viroptic)]	123 ± 1.4	132	137 ± 70	111	147 ± 24	97.1	116 ± 1.5	87.8 ± 36	132 ± 15
Cl.NC(CO)C(=O)NNCc1ccc(O)c(O)c1O (centres undefined) [Benserazide HCl]	95.9 ± 1.5	69.1	83.6 ± 6.1	44.9	79.2 ± 11	77.2	69.6 ± 8.5	96.3 ± 3.2	103 ± 4.4
O=C(O)c1ccccc1O [Salicylic acid]	106 ± 7.3	114	138 ± 62	116	99.1 ± 7	98.3	120 ± 16	95.1 ± 13	118 ± 23
COc1ccc2c(c1)c(CC(=O)OCC(=O)O)c(C)n2C(=O)c1ccc(Cl)cc1 [Acemetacin]	108 ± 3.5	113	97.6 ± 29	97.4	111 ± 9	106	78.2 ± 5	86.9 ± 22	76.6 ± 11
NCC1OC(OC2C(CO)OC(OC3C(O)C(N)CC(N)C3OC3OC(CN)C(O)C(O)C3N)C2O)C(N)C(O)C1O.O=S(=O)(O)O (centres undefined) [Neomycin sulfate]	90.1 ± 22	135	91.8 ± 9.7	95.9	79.9 ± 2.5	111	92.9 ± 8.6	102 ± 7.7	95.9 ± 4.7
COc1cc(C2Oc3cc(C4Oc5cc(O)cc(O)c5C(=O)C4O)ccc3OC2CO)ccc1O (centres undefined) [Silymarin]	111 ± 32	129	102 ± 19	89.4	127 ± 3.3	116	107.79 ± 0.095	93.6 ± 18	91.7 ± 2
CN(CCOc1ccc(CC2SC(=O)NC2=O)cc1)c1ccccn1.O=C(O)C=CC(=O)O (centres undefined) [Rosiglitazone maleate]	132 ± 20	115	94 ± 16	90.1	107.5 ± 0.5	99.6	105 ± 7.2	156 ± 25	136 ± 25
CC(=O)O.C[C@H](N)C(=O)O.NCCCC[C@H](N)C(=O)O.N[C@@H](CCC(=O)O)C(=O)O.N[C@@H](Cc1ccc(O)cc1)C(=O)O [glatiramer acetate]	94.3 ± 13	136	108 ± 11	108	171 ± 16	125	118 ± 10	95.9 ± 38	145 ± 6.9
COc1cc(C2c3cc4c(cc3C(OC3OC5COC(c6cccs6)OC5C(O)C3O)C3COC(=O)C23)OCO4)cc(OC)c1O (centres undefined) [Teniposide]	104 ± 2.6	112	105 ± 36	111	134 ± 40	118	111 ± 1.8	87.3 ± 23	96.6 ± 4.3
CCCCCCNC(=O)n1cc(F)c(=O)[nH]c1=O [Carmofur]	110 ± 5.8	103	67.7 ± 9.4	131	80.9 ± 6.8	108	109 ± 41	92.5 ± 38	120 ± 17
CC(C)NCC(O)COc1ccc(CCOCC2CC2)cc1.Cl (centres undefined) [Betaxolol HCl]	132 ± 2.2	134	107 ± 34	107	87 ± 6.8	149	74.2 ± 1.6	101 ± 15	117 ± 1.3

Source: the supplement of paper PMC6992640
